The values below come from PubChem BioAssay (NCI).

Structures are written as SMILES. This is part of a sample that, as a whole, favours compounds with a hit. Of some 83,000 tested, about 20% had one in any assay.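 Treatment: one concentration, 48 hours, 96-well format. Scoring: percent growth, with anything below 10 considered active.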 A number with no mark means an inactive call. Calls of active or inactive are those of the source.

This test relates to U251 CNS. The experiment in a line: NCI-60 one-dose screen, 48 h (100 = growth as untreated, 0 = no growth, -100 = all killed). The note with it: 10 µM unless noted.
With `COc1ccc(C2=CC(c3cc(OC)c(OC)c(OC)c3)NC(=O)N2)cc1OC` (stereo not drawn), the growth is 21.1%.
As for `O=C(CCl)N(C1CCCCC1)C1CCCCC1`, the figure is 104%; as for `CNC(=S)NNC(=O)C1CC1`, 109%; as for `COc1ccc(/C=C(\C#N)c2cc(OC)c3c(c2)OCO3)cc1`, 20.8%.
As for `Cc1ccc2nc(Cl)cc(=O)n2c1`, the growth is 119%.
As to `O=c1cc(Cc2ccc([N+](=O)[O-])cc2)[nH]c(=O)[nH]1`, the growth is 103%.
As for `CC1=C(C#N)C(=O)NC(C)C1` (stereo not drawn), the figure is 105%.
As for `CNc1ccc(Br)c2c1C(=O)c1ccccc1C2=O`, the figure is 103%; as for `Cc1ccc(S(=O)(=O)C2=C3C(=C(c4ccccc4)c4ccccc43)CN(S(=O)(=O)c3ccc(C)cc3)C2)cc1`, 38.4%.
In the case of `C=C(C)[C@@H]1C[C@@H]2Cc3cc(F)ccc3N1O2`, the growth was 89.5%.
As for `NC(N)=Nc1nc2ccccc2o1`, the figure is 101%.
As for `CC(C)(C)OC(=O)NC(CSCc1ccccc1)C(=O)ON1C(=O)CCC1=O` (stereo not drawn), the figure is 105%; as for `COc1ccc(CN2CCc3c(Sc4ccccc4)nc(N)nc3C2=O)c(OC)c1`, 72.3%.
Regarding `COc1cc(/C=C/C(=O)c2ccc(Nc3ncnc4cc(OC)c(OC)cc34)cc2)cc(OC)c1`, the growth is 72.3%.
Under `S=C1CC(=S)NC(=S)N1` stands 103%; under `COc1ccc2c(c1)[nH]c(=O)c1c3cccc(F)c3cn21`, 0.931% (active).
As for `NC1=NN(O)C2=CC([N+](=O)[O-])C=CC2=N1` (stereo not drawn), the figure is 109%; as for `C=C[C@@H]1C[C@@H]2Cc3cc(Cl)ccc3N1O2`, 89.7%.
